Results published in PubChem BioAssay (NCI).
Compounds without any hit were thinned out: in the full panel of roughly 83,000, 20% have a hit.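 The test compound was applied at a single concentration to cells in 96-well plates for 48 hours, and percent growth was recorded.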 Unmarked numbers belong to inactive results. The source made the active and inactive calls. How the source made its calls: active means growth percent below 10; inactive means the rest.

system: HL-60(TB) leukemia; assay: NCI-60 one-dose screen, 48 h (100 = growth as untreated, 0 = no growth, -100 = all killed); conditions: 10 µM unless noted

| SMILES | growth |
| --- | --- |
| O=c1[nH]c2c(ccc3cnccc32)c2c1CCC2 | 13.4% |
| N/N=C(/Cc1ccccc1)NNC(N)=S | 97.8% |
| CCCc1n(Cc2ccc3ccccc3c2)c2ccccc2[n+]1Cc1ccc2ccccc2c1 | -64.2% (active) |
| COc1ccc(/C=C/C(=O)Nc2cc(/C=C\c3cc(OC)c(OC)c(OC)c3)cc(OC)c2OC)cc1OC | -38.1% (active) |
| O=C(NNc1ccc(-c2ccccc2)nn1)c1ccc(F)cc1 | 96.7% |
| COCCNC(C)=O | 107% |
| COc1ccc(-c2cc(-c3cc(OC)c(OC)c(OC)c3)c(C#N)c(=O)n2CCCCC(=O)NO)cc1 | 44% |
| Cc1cc(N2CCN(CC(=O)Nc3ccc4c(ccn4Cc4ccccc4)c3)CC2)nc(N2CCOCC2)n1 | 87.3% |
| CCN(CC)CCCC(C)N=C(C1=C(C(=NC(C)CCCN(CC)CC)c2cccc(OC)c2)C(=O)NC1=O)c1cccc(OC)c1 (centres undefined) | -49.3% (active) |
| CCCc1cc(=O)n2c(C(=O)Nc3cccc(C(=O)OCC)c3)c(C(=O)Nc3ccc(F)cc3)sc2n1 | 73.6% [30 µM] |
| O=C1C=C(O)C(=O)C=C1O | 91.2% |
| CCCCCCCC(=O)Nc1nc2[nH]c(CN3CCN(Cc4cccc(I)c4)CC3)c(CN3CCN(Cc4cccc(I)c4)CC3)c2c(=O)[nH]1 | -49.3% (active) |
| NCCOc1ncccc1/C=C1\C2C=CC=CC2C2C=CC(F)=CC12 (centres undefined) | -24.3% (active) |
| O=C1c2c(O)cc(O)cc2-c2c(-c3ccc(O)cc3)oc3cc(O)cc1c23 | 17% |
